# Experimental data from PubChem BioAssay AID489017 (The Scripps Research Institute Molecular Screening Center, 2010).
# A number with no mark means an inactive call. How the calls were made is not given here.
# System: Rolipram
# Test: receptor, enzyme and CYP inhibition profiling – biochemical, Ricerca HitProfilingScreen, CYP450, selectivity assay for S1P4 antagonist project, profiling panel (AID 489017)
# Conditions: Ricerca receptor/enzyme binding panel plus CYP450, at 10 µM, active compounds read high
compound,measurement,value
CCc1cccc(CC)c1NC(=O)c1ccc(-c2cc(Cl)ccc2Cl)o1,inhibition,-2%
